According to PubChem BioAssay (NCI):
Values joined by “and” are separate entries in the source; they are usually repeats but may differ in a detail not shown here. Identical values can stand only once. This is part of a sample that, as a whole, favours compounds with a hit. Of some 79,000 tested, about 15% had one in any assay. The source holds several records for some structures; these can differ, active in one and inactive in another. Active and inactive are the calls of the source. Rule as the data show it: active = growth inhibition above about 70%; inactive = the rest.

assay: NCI Yeast Anticancer Drug Screen. Data for the rad50 strain (AID 155);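 also: 0% = growth of vehicle-only cultures of the same strain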; details: S. cerevisiae rad50 strain growth inhibition; at 11.0 µM; stronger effect = higher value
Outline: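 A DNA repair-deficient yeast mutant serves as the test organism; compound-induced growth inhibition is calculated against vehicle-treated cells.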

Row | SMILES | growth inhibition
1 | O=C(O)c1ccccc1.[Ag] | 99% (active)
2 | CC(=O)[O-].O=C([CH-]C(=O)c1ccccc1)c1ccccc1.O=C([CH-]C(=O)c1ccccc1)c1ccccc1.[Sm+3] | 79% (active)
3 | C=C[C@H]1CN2CC[C@H]1C[C@@H]2[C@@H](O)c1ccnc2ccccc12 | 3% (inactive)
4 | O=c1c2ccccc2[se]n1-c1cccnc1 | 65% (inactive)
5 | [Pt].c1ccc(P(CCP(c2ccccc2)c2ccccc2)CCP(c2ccccc2)c2ccccc2)cc1 | 23% (inactive)
6 | CC12CCC(C1)C(C)(C)C2OC(=O)c1ccccc1N (stereo not given) | 7% (inactive)
7 | OC1(c2ccccc2)CC2CCC(C1)N2CCCC(O)(c1ccccc1)c1ccccc1 (stereo not given) | -13% (inactive)
8 | COC(=O)C(F)C(Br)C(=O)OC (stereo not given) | 96% (active)
9 | CCCCCCCCCC[Se]C#N | 14% (inactive)
10 | CNCC(O)c1ccc(O)c(O)c1.[Pt].c1ccc([PH+](c2ccccc2)c2ccccc2)cc1.c1ccc([PH+](c2ccccc2)c2ccccc2)cc1 | -1% (inactive)
11 | Nc1nc(N)c(-c2ccc(Cl)c(Cl)c2)c(CP(Cl)(Cl)(Cl)Br)n1 | 69% (inactive)
12 | Cc1ccc(P(c2ccc(C)cc2)c2ccc(C)cc2)cc1 | 25% (inactive)
13 | CC1CC(C)CC(C)C(O)/C(C#N)=C/C=C/CC(C2CCCC2C(=O)O)OC(=O)CC(O)C(C)C1 (stereo not given) | 97% (active)

same assay, conditions: S. cerevisiae rad50 strain growth inhibition; at 33.0 µM; stronger effect = higher value

Row | SMILES | growth inhibition
14 | O=C(O)c1ccccc1.[Ag] | 99% (active)
15 | CC(=O)[O-].O=C([CH-]C(=O)c1ccccc1)c1ccccc1.O=C([CH-]C(=O)c1ccccc1)c1ccccc1.[Sm+3] | 96% (active)
16 | C=C[C@H]1CN2CC[C@H]1C[C@@H]2[C@@H](O)c1ccnc2ccccc12 | 2% (inactive)
17 | O=c1c2ccccc2[se]n1-c1cccnc1 | 92% (active)
18 | [Pt].c1ccc(P(CCP(c2ccccc2)c2ccccc2)CCP(c2ccccc2)c2ccccc2)cc1 | 94% (active)
19 | CC12CCC(C1)C(C)(C)C2OC(=O)c1ccccc1N (stereo not given) | 30% (inactive)
20 | OC1(c2ccccc2)CC2CCC(C1)N2CCCC(O)(c1ccccc1)c1ccccc1 (stereo not given) | 21% (inactive)
21 | COC(=O)C(F)C(Br)C(=O)OC (stereo not given) | 98% (active)
22 | CCCCCCCCCC[Se]C#N | 52% (inactive)
23 | CNCC(O)c1ccc(O)c(O)c1.[Pt].c1ccc([PH+](c2ccccc2)c2ccccc2)cc1.c1ccc([PH+](c2ccccc2)c2ccccc2)cc1 | 96% (active)
24 | Nc1nc(N)c(-c2ccc(Cl)c(Cl)c2)c(CP(Cl)(Cl)(Cl)Br)n1 | 76% (active)
25 | Cc1ccc(P(c2ccc(C)cc2)c2ccc(C)cc2)cc1 | 33% (inactive)
26 | CC1CC(C)CC(C)C(O)/C(C#N)=C/C=C/CC(C2CCCC2C(=O)O)OC(=O)CC(O)C(C)C1 (stereo not given) | 97% (active)

same assay, conditions: S. cerevisiae rad50 strain growth inhibition; at 50.0 µM (retest, dose inferred, filed as 5.0); stronger effect = higher value

Row | SMILES | growth inhibition
27 | COC(COC(N)=O)C1=C(N2CC2)C(=O)C(C)=C(N2CC2)C1=O (stereo not given) | 98% (active)
28 | Cc1nc(Cl)c(CBr)c(Cl)n1 | 99% (active)
29 | C[n+]1[se]nc2cc(C(=O)c3ccccc3)ccc21 (tested in a mixture with another compound) | 99% (active)
30 | O=C(O)c1ccccc1.[Ag] | 99% (active) and 98% (active)
31 | CC(=O)[O-].O=C([CH-]C(=O)c1ccccc1)c1ccccc1.O=C([CH-]C(=O)c1ccccc1)c1ccccc1.[Sm+3] | 55% (inactive)
32 | CC(C)(Br)C(=O)C(Br)Br | 99% (active)
33 | COC1(OC)C(Cl)=C(Cl)C(Cl)=C1Cl | 95% (active)
34 | C=C[C@H]1CN2CC[C@H]1C[C@@H]2[C@@H](O)c1ccnc2ccccc12 | 13% (inactive)
35 | [C-]#[O+].[C-]#[O+].[Ir].[O-]c1ccc2ccccc2c1N=Nc1ccccc1 | -4% (inactive)
36 | O=C(Nc1ccccc1)OC(C[N+](=O)[O-])C(Cl)(Cl)Cl (stereo not given) | 99% (active)
37 | O=c1c2ccccc2[se]n1-c1cccnc1 | 64% (inactive)
38 | [Pt].c1ccc(P(CCP(c2ccccc2)c2ccccc2)CCP(c2ccccc2)c2ccccc2)cc1 | 90% (active)
39 | CC12CCC(C1)C(C)(C)C2OC(=O)c1ccccc1N (stereo not given) | 50% (inactive)
40 | CC(=O)[O][Hg][c]1cc2c(cc1O)Cc1cc([N+](=O)[O-])ccc1-2 | 98% (active)
41 | OC1(c2ccccc2)CC2CCC(C1)N2CCCC(O)(c1ccccc1)c1ccccc1 (stereo not given) | 6% (inactive)
42 | ClC1=C(Cl)C(Cl)(Cl)SS1 | 99% (active)
43 | COC(=O)C(F)C(Br)C(=O)OC (stereo not given) | 99% (active)
44 | c1ccc2c(NCCCCCCNc3c4ccccc4nc4ccccc34)c3ccccc3nc2c1 | 89% (active)
45 | c1ccc2c(NCCCCCCCCNc3c4ccccc4nc4ccccc34)c3ccccc3nc2c1 | 97% (active)
46 | CN(Cc1ccccc1)CC(O)c1ccc(Cl)cc1 (stereo not given) | 38% (inactive)

Row | SMILES | growth inhibition
47 | Br[C](Br)(Br)[Hg][c]1ccccc1 | 98% (active)
48 | Cc1cc(N=Nc2ccccc2C)ccc1N | 44% (inactive) and 96% (active)
49 | C/C(=N\N=C(/[Se])N1CC2CCC(CC2)C1)c1ccccn1 | 79% (active)
50 | CCCCCCCCCC[Se]C#N | 99% (active)
51 | CNCC(O)c1ccc(O)c(O)c1.[Pt].c1ccc([PH+](c2ccccc2)c2ccccc2)cc1.c1ccc([PH+](c2ccccc2)c2ccccc2)cc1 | 99% (active)
52 | CCN(CC)CC.CCOc1ccc(NC(=O)N=C=[N-])cc1.[CH-]1CCCCC1.[CH-]1CCCCC1.[CH-]1CCCCC1.[Cl-].[Sn+4] | 99% (active)
53 | Cc1cc(N(C)C)c2ccccc2[n+]1CCCCCCCCCC[n+]1c(C)cc(N(C)C)c2ccccc21 | 98% (active)
54 | CCC[CH2][Sn]1([CH2]CCC)[O]CC(CN2CCCC2)[O]1 (stereo not given) | 96% (active)
55 | N#Cc1ccc([Se]c2ccccc2)cc1 | 96% (active)
56 | O=c1ssc(Cl)c1Cl | 98% (active)
57 | Nc1nc(N)c(-c2ccc(Cl)c(Cl)c2)c(CP(Cl)(Cl)(Cl)Br)n1 | 80% (active)
58 | Cc1ccc(P(c2ccc(C)cc2)c2ccc(C)cc2)cc1 | 96% (active)
59 | O=C(O)c1ccccc1[Se][Se]c1ccccc1C(=O)O | 73% (active)
60 | CC1CC(C)CC(C)C(O)/C(C#N)=C/C=C/CC(C2CCCC2C(=O)O)OC(=O)CC(O)C(C)C1 (stereo not given) | 98% (active)
61 | CCC[CH2][Pb]([Cl])([CH2]CCC)[CH2]CCC | 98% (active)
62 | CNC(Cc1ccccc1)c1ccc(OC)c(OC)c1 (stereo not given) | 95% (active)
63 | CC1C(=O)OCC1(C)O (stereo not given) | -2% (inactive)
64 | O=C(Nc1ccccc1)c1cc([N+](=O)[O-])ccc1O | 98% (active)
65 | N=P(c1ccccc1)(c1ccccc1)c1ccccc1 (tested in a mixture with another compound) | 32% (inactive)
